Test results as given in the supplement of paper PMC8540655.

System: Aedes aegypti larvae
Assay: larval motility relative to same well at 0 h (fraction); higher = more motile (less active compound), active = 0.4 or less
Details: 10 µM; 2 h
Method: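 MMV Pandemic Response Box compounds were tested at 10 µM (1% v/v DMSO) on Aedes aegypti larvae (18-24 h after hatching, about 10 per well, 96-well plates). Motility was quantified with INVAPP (200-frame movies) at 0, 2 and 24 h. Each well's motility was divided by its own 0 h score, and the median of 3 independent screens is reported.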

**Q.** C[N+]1(C)CCCC(OC(=O)C(O)(c2ccccc2)c2ccccc2)C1 (centres undefined) was tested. Which larval motility did it give?
**A.** 0.776 (inactive)

**Q.** With C[C@@]1(O)[C@H](O)[C@@H](CO)O[C@H]1n1ccc2c(N)ncnc21 as the molecule, how does the larval motility read?
**A.** 0.65 (inactive)

**Q.** CC(C)Oc1cccc(NC(=O)c2ccccc2C(F)(F)F)c1 was tested. Which larval motility did it give?
**A.** 0.405 (inactive)

**Q.** How did the larval motility turn out when COc1cc(C(C)(C)CCCC(C)C)cc(OC)c1OC was run?
**A.** 1.11 (inactive)

**Q.** CCN1CCN(Cc2nc3ccc([N+](=O)[O-])cc3c(=O)n2-c2ccccc2F)CC1 was tested. Which larval motility did it give?
**A.** 0.54 (inactive)

**Q.** Which larval motility does the source give for CN1C(=O)C(c2ccccc2)C(=O)N(c2ccccc2)c2cc(C(F)(F)F)ccc21 (centres undefined) here?
**A.** 0.796 (inactive)

**Q.** For CCCCc1ccc(C(=O)O)nc1, which larval motility is on record?
**A.** 0.853 (inactive)

**Q.** NC1(C(=O)O)CCP(=O)(O)CC1 (centres undefined) was tested. Which larval motility did it give?
**A.** 0.238 (active)

**Q.** Which larval motility does the source give for COC(=O)Nc1nc2ccccc2[nH]1 here?
**A.** 0.867 (inactive)

**Q.** With COc1ccccc1CN[C@H]1C2CCN(CC2)[C@H]1C(c1ccccc1)c1ccccc1 as the molecule, how does the larval motility read?
**A.** 0.829 (inactive)

**Q.** How did the larval motility turn out when O=C(NC12CC3CC(CC(C3)C1)C2)c1cc2ccccc2[nH]1 was run?
**A.** 0.685 (inactive)

**Q.** With Nc1c(C(=O)NCc2ccco2)c2nc3ccccc3nc2n1CCN1CCCCC1 as the molecule, how does the larval motility read?
**A.** 0.782 (inactive)

Same assay, conditions: 10 µM; 24 h

**Q.** How did the larval motility turn out when C[N+]1(C)CCCC(OC(=O)C(O)(c2ccccc2)c2ccccc2)C1 (centres undefined) was run?
**A.** 0.656 (inactive)

**Q.** Which larval motility does the source give for C[C@@]1(O)[C@H](O)[C@@H](CO)O[C@H]1n1ccc2c(N)ncnc21 here?
**A.** 0.788 (inactive)

**Q.** With CC(C)Oc1cccc(NC(=O)c2ccccc2C(F)(F)F)c1 as the molecule, how does the larval motility read?
**A.** 0.543 (inactive)

**Q.** For COc1cc(C(C)(C)CCCC(C)C)cc(OC)c1OC, which larval motility is on record?
**A.** 1.04 (inactive)

**Q.** Which larval motility does the source give for CCN1CCN(Cc2nc3ccc([N+](=O)[O-])cc3c(=O)n2-c2ccccc2F)CC1 here?
**A.** 2.49 (inactive)

**Q.** For CN1C(=O)C(c2ccccc2)C(=O)N(c2ccccc2)c2cc(C(F)(F)F)ccc21 (centres undefined), which larval motility is on record?
**A.** 0.84 (inactive)

**Q.** How did the larval motility turn out when CCCCc1ccc(C(=O)O)nc1 was run?
**A.** 0.63 (inactive)

**Q.** For NC1(C(=O)O)CCP(=O)(O)CC1 (centres undefined), which larval motility is on record?
**A.** 1.44 (inactive)

**Q.** COC(=O)Nc1nc2ccccc2[nH]1 was tested. Which larval motility did it give?
**A.** 0.986 (inactive)

**Q.** How did the larval motility turn out when COc1ccccc1CN[C@H]1C2CCN(CC2)[C@H]1C(c1ccccc1)c1ccccc1 was run?
**A.** 0.616 (inactive)

**Q.** With O=C(NC12CC3CC(CC(C3)C1)C2)c1cc2ccccc2[nH]1 as the molecule, how does the larval motility read?
**A.** 1.27 (inactive)

**Q.** Which larval motility does the source give for Nc1c(C(=O)NCc2ccco2)c2nc3ccccc3nc2n1CCN1CCCCC1 here?
**A.** 0.543 (inactive)
